# Sampled rows, rich in hits. Any-hit rate of the full collection: about 3.1%.
# Bead autofluor: compound fluorescence in toxin protease inhibitor counterscreen. fluorescence intensity (test concentration not listed). 360,000 compounds, 3.1% hits. compound autofluorescence counterscreen, microsphere flow cytometry; hits give high values; in the data active = fluorescence intensity above about 16000
# BoNT F protease: inhibitors of Botulinum neurotoxin F light chain protease | Multiplex microsphere protease cleavage assay, flow cytometry | inhibition, % at 10 µM | 360,000 compounds, 0.22% hits | AID 588497; in the data active = inhibition above about 35%, passing the limit was not always enough; note: plate controls were buffer without enzyme for full effect and enzyme alone for no effect
# PriA SSB inh: inhibitors of Klebsiella pneumoniae PriA binding to SSB C-terminal tail. 430,000 compounds, 0.6% hits. inhibition, % at 33 µM. AID 1272365. AlphaScreen SSBct-PriA binding, biotinylated peptide; in the data active = inhibition mostly above about 37%, no sharp cut-off; inactive = mostly below about 20%;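 note: plate controls were negative control peptide for no effect and reference peptide for full effect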
# Anthrax LF prot: inhibitors of Bacillus anthracis lethal factor protease; multiplex microsphere protease cleavage assay, LF; inhibition, % at 10 µM; 360,000 compounds, 0.12% hits; AID 588501; in the data active = inhibition above about 30%; note: plate controls were buffer without enzyme for full effect and enzyme alone for no effect
# Target sequence (P15917 whole entry, looked up): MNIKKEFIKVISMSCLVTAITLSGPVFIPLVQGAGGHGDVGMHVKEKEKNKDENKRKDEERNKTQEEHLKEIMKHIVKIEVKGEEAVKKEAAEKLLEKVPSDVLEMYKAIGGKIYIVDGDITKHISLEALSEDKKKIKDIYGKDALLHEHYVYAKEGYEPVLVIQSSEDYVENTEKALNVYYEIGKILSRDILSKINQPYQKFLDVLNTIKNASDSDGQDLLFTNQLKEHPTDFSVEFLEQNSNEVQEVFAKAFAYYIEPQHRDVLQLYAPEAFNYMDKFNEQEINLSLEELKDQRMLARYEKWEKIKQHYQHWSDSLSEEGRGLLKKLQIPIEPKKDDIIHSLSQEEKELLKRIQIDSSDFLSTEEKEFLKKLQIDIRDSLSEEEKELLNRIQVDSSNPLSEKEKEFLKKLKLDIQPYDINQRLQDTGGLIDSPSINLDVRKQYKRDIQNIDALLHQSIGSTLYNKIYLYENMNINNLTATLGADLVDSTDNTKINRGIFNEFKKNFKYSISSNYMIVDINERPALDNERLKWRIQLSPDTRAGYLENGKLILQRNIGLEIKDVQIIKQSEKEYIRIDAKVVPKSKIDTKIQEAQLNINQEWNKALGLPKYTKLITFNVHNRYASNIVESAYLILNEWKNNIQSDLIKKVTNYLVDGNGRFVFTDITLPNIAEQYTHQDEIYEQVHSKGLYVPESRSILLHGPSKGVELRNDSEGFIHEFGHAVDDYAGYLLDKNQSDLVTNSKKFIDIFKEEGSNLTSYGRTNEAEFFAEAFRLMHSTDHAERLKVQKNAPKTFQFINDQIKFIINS
# BoNT A protease: inhibitors of Botulinum neurotoxin A light chain protease; multiplex microsphere protease substrate cleavage, flow cytometry; 360,000 compounds, 0.17% hits; AID 588499; inhibition, % at 10 µM; in the data active = inhibition above about 30%; note: plate controls were buffer without enzyme for full effect and enzyme alone for no effect
# BoNTA LC inh 2: inhibitors of botulinum neurotoxin A light chain protease; shares compounds with BoNT A protease; multiplex microsphere protease cleavage assay, flow cytometry; inhibition, % at 10 µM; 150 compounds, 10% hits; in the data active = inhibition above about 24%
# Anthrax LF CP2: inhibitors of Bacillus anthracis lethal factor protease; shares compounds with BoNT A protease; multiplex microsphere protease cleavage assay; inhibition, % at 10 µM; 150 compounds, 7% hits; AID 602327
# BoNT-F LC CP2: inhibitors of botulinum neurotoxin F light chain protease; shares compounds with BoNT A protease; multiplex microsphere protease cleavage assay, flow cytometry; inhibition, % at 10 µM; 150 compounds, 7% hits; AID 602336
# * marks the source's active call; other numbers are inactive results; · = no result shown. Cut-off read from the data, not from the text of the source, unless noted: active = inhibition above about 25%; inactive = the rest.
SMILES,Bead autofluor,BoNT F protease,PriA SSB inh,Anthrax LF prot,BoNT A protease,BoNTA LC inh 2,Anthrax LF CP2,BoNT-F LC CP2
CO[C@@H](CNC(=O)C1CCCC1)c1cccc(F)c1,·,·,-9,·,·,·,·,·
O=C(Nc1cccc(-c2nc3cccnc3s2)c1)c1cc(Cl)ccc1[N+](=O)[O-],·,·,14,·,·,·,·,·
N#Cc1ccc(COCC2CCN(S(=O)(=O)C3CCCCC3)CC2)cc1,·,·,-10,·,·,·,·,·
CCOc1cccc2cc(C(=O)Nc3ccc(C)cc3C(=O)c3ccccc3)oc12,·,·,31,·,·,·,·,·
CCN(CC)c1ccc(-c2sc(Nc3ccccc3)n[n+]2-c2ccc(F)cc2)cc1,17190*,1,13,44*,27,7,14,3
CCN(CC)CCN(Cc1cc2cc3c(cc2[nH]c1=O)OCCO3)C(=O)NC1CCCCC1,4951,-6,4,2,0,·,·,·
COc1ccc(C(CNC(=O)c2cccc(S(=O)(=O)N3CCCCC3)c2)N2CCCC2)cc1 (stereo not given),9930,9,4,-4,-5,0,-2,-2
O=C(Cc1cn(Cc2ccc(Cl)cc2)c2ccccc12)NCc1ccccn1,·,·,-5,·,·,·,·,·
CC1CCN(c2ccc3c(c2)S(=O)(=O)c2cccc(C(=O)NC4CCCCC4)c2C3=O)CC1,4303,6,9,11,8,5,6,16
Cc1cc2ccccc2n1CCNC(=O)C1CC1,3417,23,-3,44*,69*,9,10,4
COC(=O)c1ccc(CSc2nc3c(cnn3-c3cccc(Cl)c3)c(=O)[nH]2)o1,·,·,-8,·,·,·,·,·
O=C(Cn1ccc2ccccc21)Nc1cc(N2CCCC2)ncn1,·,·,-4,·,·,·,·,·
O=C(c1cccs1)c1ccc(CNC(=O)c2ccccc2F)s1,·,·,-5,·,·,·,·,·
CCOC(=O)c1c(C)[nH]c(C(=O)NC2CCSc3ccccc32)c1C (stereo not given),·,·,25,·,·,·,·,·
Cc1cc2nc(-c3ccccc3)c(Cc3cccc(Cl)c3)n2c(C)c1Br,4680,-3,·,-4,-1,16,-4,12
Cc1[nH]c2ccc(CNS(=O)(=O)c3ccc(S(=O)(=O)N4CCOCC4)cc3)cc2c1C,6262,-1,-5,0,0,2,-3,-2
COC(=O)CCc1csc(N)n1,·,·,-14,·,·,·,·,·
CC(C)(C)OC(=O)N1CC(Oc2ncccn2)C1,·,·,-4,·,·,·,·,·
CCN(CC)c1ccc2cc(/C(N)=N\NC(C)=O)c(=O)oc2c1,·,·,-16,·,·,·,·,·
FC(F)(F)c1nc2ccccc2nc1NN=Cc1ccc(Cl)cc1,·,·,5,·,·,·,·,·
Cc1cc2ccccc2n1CCNC(=O)C1CCCCC1,2400,-27,30,27,96*,4,2,6
COc1ccc(C(CNC(=O)c2cc(S(=O)(=O)N3CCCCC3)ccc2C)N2CCCC2)cc1 (stereo not given),19413*,45*,6,10,-4,-13,3,35*
O=C(NCC(=O)N1CCO[C@H](c2ccccc2)C1)C(=O)Nc1ccc(F)c(Cl)c1,·,·,-5,·,·,·,·,·
O=C(Cc1cccs1)N1CCN(c2nccn3nc4c(c23)CCCC4)CC1,·,·,9,·,·,·,·,·
Cc1cc2nc(-c3ccc(F)cc3)c(Cc3cccc(Cl)c3)n2c(C)c1Br,4535,-6,·,-1,2,3,0,6
COc1ccc(-c2nc3cc(C)c(Br)c(C)n3c2Cc2ccsc2)cc1OC,4388,-4,·,0,2,3,-2,-7
Cc1noc(C)c1S(=O)(=O)NCc1cncc(-c2ccsc2)c1,·,·,5,·,·,·,·,·
